Bioassay records: PubChem BioAssay, Broad Institute
In the library only some 4.1% were active in any assay of this set; here they are far more common.
F508del corr: CFTR F508del correction in bronchial cells; CFBE cells, YFP halide quenching; stimulated with forskolin plus potentiator P3; % fluorescence drop versus neutral controls; activity (quench increase), % at 7.58 µM; hit rate 0.36% among 350,000;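 active means mean added fluorescence quench of at least 8% versus neutral control, with both replicates also reaching 8%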;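 further: cells transiently co-express mutant CFTR-F508del with the halide-sensitive YFP; corrector assay measuring rescue of mutant channel to the surface after 24 h compound exposure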
PglD DTNB: PglD (C. jejuni) enzyme inhibition. purified PglD enzyme, DTNB colorimetric CoA detection. inhibition, % at 12.5 µM. hit rate 0.098% among 360,000. AID 602405; in the data active means inhibition above about 16%, passing the limit was not always enough
NSD2 inh: inhibitors of human histone methyltransferase NSD2. NSD2 peptide methylation, AlphaScreen, 120 min. O96028. inhibition, % at 12.5 µM. hit rate 0.54% among 310,000; in the data active means inhibition above about 50%
Target sequence (O96028 whole entry, looked up): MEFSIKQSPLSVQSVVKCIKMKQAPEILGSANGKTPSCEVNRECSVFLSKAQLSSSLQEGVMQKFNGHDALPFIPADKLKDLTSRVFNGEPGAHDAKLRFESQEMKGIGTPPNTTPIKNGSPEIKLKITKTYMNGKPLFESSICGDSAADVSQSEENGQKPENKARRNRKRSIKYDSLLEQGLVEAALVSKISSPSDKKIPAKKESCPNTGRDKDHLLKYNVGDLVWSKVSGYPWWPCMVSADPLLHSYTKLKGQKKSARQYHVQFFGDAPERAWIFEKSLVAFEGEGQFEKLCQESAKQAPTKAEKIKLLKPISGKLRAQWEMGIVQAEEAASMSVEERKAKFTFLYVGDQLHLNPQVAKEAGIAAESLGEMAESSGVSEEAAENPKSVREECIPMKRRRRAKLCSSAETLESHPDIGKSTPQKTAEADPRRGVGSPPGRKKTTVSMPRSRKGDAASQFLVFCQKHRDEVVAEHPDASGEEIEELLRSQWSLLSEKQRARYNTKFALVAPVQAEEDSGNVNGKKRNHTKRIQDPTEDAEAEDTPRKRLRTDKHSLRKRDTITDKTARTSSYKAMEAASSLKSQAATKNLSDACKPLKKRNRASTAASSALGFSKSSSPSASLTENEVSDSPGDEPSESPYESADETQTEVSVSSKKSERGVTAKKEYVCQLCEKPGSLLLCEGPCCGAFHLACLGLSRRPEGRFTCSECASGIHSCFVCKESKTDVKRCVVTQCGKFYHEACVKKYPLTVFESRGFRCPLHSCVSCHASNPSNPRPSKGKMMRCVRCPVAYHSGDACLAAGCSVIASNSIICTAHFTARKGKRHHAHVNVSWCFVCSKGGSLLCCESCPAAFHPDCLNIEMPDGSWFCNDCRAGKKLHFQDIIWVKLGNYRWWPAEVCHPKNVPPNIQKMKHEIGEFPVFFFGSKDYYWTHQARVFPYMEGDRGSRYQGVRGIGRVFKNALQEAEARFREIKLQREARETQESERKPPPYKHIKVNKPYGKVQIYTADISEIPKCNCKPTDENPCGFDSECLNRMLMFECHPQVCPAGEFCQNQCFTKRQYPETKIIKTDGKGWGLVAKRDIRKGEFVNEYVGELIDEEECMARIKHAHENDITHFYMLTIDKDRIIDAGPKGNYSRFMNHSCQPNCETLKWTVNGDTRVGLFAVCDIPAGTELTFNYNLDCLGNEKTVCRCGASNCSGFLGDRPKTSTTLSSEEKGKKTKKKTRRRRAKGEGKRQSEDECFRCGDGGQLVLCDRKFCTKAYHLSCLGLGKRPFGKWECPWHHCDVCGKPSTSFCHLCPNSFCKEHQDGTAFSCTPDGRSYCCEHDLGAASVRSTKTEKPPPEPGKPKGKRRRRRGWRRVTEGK
ALR H2O2 inh: blocks human ALR sulfhydryl oxidase activity; P55789; purified ALR, DTT oxidation, H2O2 HRP-luminol luminescence; inhibition, % (concentration not given with the values); hit rate 3.8% among 290,000; AID 485317;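 active means mean replicate inhibition above about 79%, with every replicate also reaching it, limit read from the data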
HIV Env fusion: HIV envelope-mediated fusion inhibition. AID 651610. hit rate 1.1% among 360,000. HeLa-JRFL Env/CEM21 cell fusion, luciferase. inhibition, % at 12.3 µM;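 active means mean replicate inhibition score of at least 50 and every replicate individually at or above 50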;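 further: 0% = plate neutral controls and 100% = maraviroc near 300 nM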
Casp6 inh: caspase-6 (human) enzyme inhibition | AID 686996 | P55212 | inhibition, % at 12.5 µM | purified caspase-6, Z-VEID-R110 cleavage fluorescence | hit rate 0.53% among 350,000;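 active means mean inhibition across replicates at least about 35%, with every replicate also reaching that limit, limit read from the data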;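 further: 0% = median of neutral control wells and 100% = no fluorescence left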
Active calls of the source: *; nt = not tested or not shown; ! = not active in a repeat; [ ] = dose if it differs, or a comment.

SMILES	F508del corr	PglD DTNB	NSD2 inh	ALR H2O2 inh	HIV Env fusion	Casp6 inh
Cc1ccn2c(=O)nc(SCC(=O)c3ccc(Cl)cc3)nc2c1	1	0	-1	93*	0	7
COc1ccccc1N1CCN(S(=O)(=O)c2cccc(F)c2)CC1	nt	-1	-2	97*	-33	nt
Cc1nnc(-c2ccc(N3CCOCC3)c([N+](=O)[O-])c2)o1	nt	3	1	-6	nt	nt
CCOCCn1c(CN2CCN(c3ccc(F)cc3)CC2)nc2c1c(=O)n(C)c(=O)n2C	nt	nt	0	99*	-1	nt
CC(=O)NC[C@@H]1[C@H](c2ccc(-c3cccc(F)c3)cc2)[C@@H](CO)N1C(C)=O	-1	-2	nt	nt	nt	nt
CC(C)NC(=S)N/N=C/c1ccc(N2CCOCC2)cc1	1	1	1	99*	7	0
COc1cc(/C=C2\N=C3CCCCCN3C2=O)ccc1O	0	nt	9	99*	nt	3
Cc1ccc(C)c(C(=O)CN2C(=O)c3ccccc3S2(=O)=O)c1	nt	4	1	-3	nt	nt
CSc1nsc(SCC(=O)Nc2ccc3c(c2)OCCO3)n1	nt	0	-6	98*	-44	nt
CC(CNC(=O)[C@H]1O[C@@H](n2cnc3c(=O)[nH]c(N)nc32)[C@H](O)[C@@H]1O)c1ccccc1 (stereo partly specified)	0	nt	nt	nt	3	3
CC(/C=C/c1ccco1)=N\NC(=O)c1cc(Cl)ccc1O	nt	nt	5	13	2	52*
O=C1[C@H]2[C@@H](c3ccccc3)N[C@]3(CCCN(CC4CCCCC4)C3=O)[C@H]2C(=O)N1Cc1ccccc1	3	-3	nt	nt	-226	41*
COc1cccc(S(=O)(=O)N(C)C[C@@H]2Oc3cc(C4=CCCC4)ccc3S(=O)(=O)N([C@@H](C)CO)C[C@@H]2C)c1	2	0	nt	nt	-3[16.7 µM]	0
C[C@@H]1CCCCO[C@@H](CN(C)S(=O)(=O)c2cccs2)[C@@H](C)CN([C@@H](C)CO)C(=O)c2cc(NC(=O)c3ccccc3)ccc2O1	-2	1	nt	nt	16[16.7 µM]	nt
N#Cc1sc2nc3c(c(-c4ccco4)c2c1N)CCCC3	nt	-3	nt	-2	nt	nt
S=c1nc(-c2cc(Cl)ccc2Cl)[nH][nH]1	1	5	2	-77	-5	nt
Cc1nnc(SCC(=O)N(C)CC(=O)Nc2ccccc2Cl)s1	2	-4	0	11	nt	9
COc1ccc2c3c(n(C)c2c1)[C@@H](CO)N(Cc1ccncc1)CC31CN(C(=O)C2CCCC2)C1	0	nt	nt	nt	nt	-2
CC(C)c1ccc(NC2CCCN(C(=O)c3cccnc3)C2)cc1 (stereo unspecified)	0	5	6	69	16	-4
Cc1ccc(/C=N/Nc2ccc(C(=O)O)cc2)o1	1	nt	-1	98*	-24	6
COc1ccc(/C=C2\SC(=S)N(C(C)C(=O)NC3C=CS(=O)(=O)C3)C2=O)cc1 (stereo unspecified)	0	-5	7	98*	5	nt
C[C@H](CO)N1C[C@H](C)[C@H](CN(C)CC2CC2)OCCCC[C@H](C)Oc2ccc(NC(=O)Nc3cccc4ccccc34)cc2C1=O	0	-1	nt	nt	62*[16.7 µM]	nt
CNC(=O)C[C@@H]1CC[C@@H]2[C@@H](COc3ccc(NS(=O)(=O)c4cccc(F)c4)cc3C(=O)N2C)O1	4	-1	nt	nt	-1[16.7 µM]	0
O=C(CSc1nc(O)c(Cc2ccccc2)c(=O)[nH]1)Nc1nnc(SCc2ccccc2)s1	-2	8	31	30	23	51*
COCCCNc1c2c3c(cccc3[nH]c1=O)C(=O)c1ccccc1-2	46*	2	nt	nt	-12	-36
SMILES	F508del corr	PglD DTNB	NSD2 inh	ALR H2O2 inh	HIV Env fusion	Casp6 inh
C[C@@H](NC(=O)C[C@H]1C[C@@H]2c3cc(NS(C)(=O)=O)ccc3O[C@@H]2[C@H](CO)O1)c1ccccc1	2	0	nt	nt	-15[16.7 µM]	1
C[C@@H]1CCCCO[C@H](CN(C)C(=O)CCCN(C)C)[C@@H](C)CN([C@H](C)CO)C(=O)c2cc(NC(=O)CCCN(C)C)ccc2O1	2	nt	nt	nt	nt	1
COCC(=O)N1CCC2(CC1)CN(Cc1ccccn1)[C@@H](CO)c1[nH]c3cc(OC)ccc3c12	1	nt	nt	nt	nt	nt
C[C@H](CO)N1C[C@H](C)[C@@H](CN(C)C(=O)NC2CCCCC2)Oc2ncc(C#CCN(C)C)cc2C1=O	nt	1	nt	nt	29[16.7 µM]	-21
CCC(=O)N1C[C@@H](C)[C@H](OC)CN(C)C(=O)c2ccc(NC(=O)C3CC3)cc2OC[C@H]1C	-2	3	nt	nt	nt	4
C(=N\Nc1ccccn1)/c1ccc(N2CCOCC2)cc1	-1	nt	3	99*	-21	2
Cc1ccc(Sc2ccc(S(=O)(=O)Nc3ccc(CC(=O)O)cc3)cc2)cc1C	3	4	7	-2	0	41*
C[C@H]1CCCCO[C@H](CN(C)C(=O)Nc2ccc(C(F)(F)F)cc2)[C@@H](C)CN([C@@H](C)CO)C(=O)c2cc(NC(=O)c3ccccc3)ccc2O1	-2	0	nt	nt	75*[16.7 µM]	-1
CCCN=C(C)c1c(-c2ccccc2)[nH]n(-c2nc3ccccc3s2)c1=O	nt	-1	27	37	-260	nt
CCCCCCCCN1[C@@H](CC(=O)O)c2ccc(C(F)(F)F)cc2S1(=O)=O	0	1	nt	97*	8	2
COc1cccc(S(=O)(=O)N2C[C@@H]3N[C@H](C2)C3c2ccc(-c3cccc(C)c3)cc2)c1 (stereo partly specified)	12*!	nt	nt	nt	nt	1
CCN(CCCNC(=O)CCNC(=O)Cn1ccc2ccccc2c1=O)c1ccccc1	nt	2	2	nt	nt	nt
CCN1C(=O)CC(C(=O)NC)SC1=Nc1cc(Cl)c(O)c(Cl)c1 (stereo unspecified)	nt	nt	0	99*	-2	nt
CCCCCn1c(=O)[nH]c2cc(C(=O)NCc3ccc4c(c3)OCO4)ccc2c1=O	nt	-3	11	-6	-5	nt
O=C(CCl)N1N=C(c2ccco2)CC1c1ccco1 (stereo unspecified)	-4	1	12	38	22	60*
CCCCOC(=O)Nc1ccc(N2CCOCC2)cc1	nt	-2	3	-7	-65	nt
Oc1ccc(Nc2ncnc3c2oc2ccccc23)cc1	5	2	-3	42	1	3
C/C(CC(=O)Nc1ccc([N+](=O)[O-])cc1)=N\NC(=O)c1ccccc1[N+](=O)[O-]	3	-2	1	-2	9	0
c1csc(CNc2ccc3c(c2)OCCO3)c1	nt	nt	nt	65	-71	0
CC(C)C(=O)C1=Cc2cccc([N+](=O)[O-])c2OC1N1CCOCC1 (stereo unspecified)	3	6	2	-17	7	37*
COC(=O)CSc1ccc2c(N)c(C(=O)OC)sc2c1	nt	5	-16	100*	-13	nt
Cc1ccc(S(=O)(=O)/N=C(\CN2CCOCC2)N2CCCC2)cc1	nt	-4	-1	4	nt	nt
CCCNC(=O)C[C@@H]1C[C@@H]2c3cc(NC(=O)c4ccc5c(c4)OCO5)ccc3O[C@@H]2[C@@H](CO)O1	0	0	nt	nt	nt	nt
